# Test results as given in PubChem BioAssay (NCATS).
# “And” between values parts separate entries of the source, which are not always exact repeats. Equal entries are not always repeated. Records with an inconclusive call do not appear. A call without a number means that no potency is given here. The source made the active and inactive calls. Unless noted, calls follow the shape of the full dose curve.
# Tests used:
# [1] = qHTS for Inhibitors of the Functional Ribonucleoprotein Complex (vRNP) of Lassa (LASV) Arenavirus: LASV Primary Screen - GLuc reporter signal (AID 1347082; calls by dose curve; tested in HEK293 reporter line; also: nearly all actives have a fitted effect of over 60% in size)
# [2] = qHTS for Inhibitors of the Functional Ribonucleoprotein Complex (vRNP) of Lassa (LASV) Arenavirus: Viability assay - alamar blue signal for LASV Primary Screen (AID 1347083; calls by dose curve; tested in HEK293 reporter line; also: nearly all actives have a fitted effect of over 80% in size)
# [3] = qHTS for Inhibitors of the Functional Ribonucleoprotein Complex (vRNP) of Lymphocytic Choriomeningitis Arenaviruses (LCMV): Viability assay - alamar blue signal for LCMV Primary Screen (AID 1347085; calls by dose curve; tested in HEK293 reporter line; also: nearly all actives have a fitted effect of over 80% in size)
# [4] = molecular target: Nucleoprotein (Lymphocytic choriomeningitis virus (strain Armstrong)) (UniProt P09992); experiment: qHTS for Inhibitors of the Functional Ribonucleoprotein Complex (vRNP) of Lymphocytic Choriomeningitis Arenaviruses (LCMV): LCMV Primary Screen - GLuc reporter signal (AID 1347086); also: nearly all actives have a fitted effect of over 70% in size
# Sequence of Nucleoprotein (Lymphocytic choriomeningitis virus (strain Armstrong)) (P09992 whole entry, looked up): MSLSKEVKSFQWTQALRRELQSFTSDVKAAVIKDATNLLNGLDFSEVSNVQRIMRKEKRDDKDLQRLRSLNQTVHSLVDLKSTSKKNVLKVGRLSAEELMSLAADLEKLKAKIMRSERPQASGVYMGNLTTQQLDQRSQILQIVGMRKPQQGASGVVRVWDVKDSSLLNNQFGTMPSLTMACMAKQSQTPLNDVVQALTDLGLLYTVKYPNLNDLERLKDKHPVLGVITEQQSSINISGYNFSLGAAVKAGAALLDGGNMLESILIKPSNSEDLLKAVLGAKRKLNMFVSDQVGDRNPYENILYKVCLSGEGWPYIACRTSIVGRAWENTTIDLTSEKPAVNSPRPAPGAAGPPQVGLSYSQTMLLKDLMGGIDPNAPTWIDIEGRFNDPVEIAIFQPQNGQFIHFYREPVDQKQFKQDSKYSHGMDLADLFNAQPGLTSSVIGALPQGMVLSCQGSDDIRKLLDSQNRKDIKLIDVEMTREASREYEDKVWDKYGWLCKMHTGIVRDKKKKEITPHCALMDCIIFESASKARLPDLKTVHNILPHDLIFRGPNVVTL
# [5] = Primary qHTS for Huh7 cytotoxicity: counterscreen for inhibitors of MERS-S pseudotyped particle cell entry (AID 1479147); conditions: outcome: dose series up to 57.1 µM unless noted
# [6] = Primary qHTS for inhibitors of MERS-S pseudo-typed particle cell entry (AID 1479149); also: nearly all actives have a fitted effect of over 60% in size
# [7] = Primary qHTS for Vero E6 cytotoxicity: counterscreen for inhibitors of SARS-S pseudo-typed particle cell entry (AID 1479150); conditions: outcome: dose series up to 57.1 µM unless noted
# [8] = Cytotoxicity counterscreen for inhibitors of SARS-CoV-2 cell entry (AID 1645845); also: nearly all actives have a fitted effect of over 50% in size
# Outline: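 ATP-content luminescence (ATPLite 1step, 15 min RT) read after 48 h compound exposure of Expi293F cells stably expressing human ACE2; normalized to cells-only wells and media-only wells.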
# [9] = Primary qHTS to identify inhibitors of SARS-CoV-2 cell entry (AID 1645846); also: nearly all actives have a fitted effect of over 45% in size
# Outline: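 Luminescence readout (Bright-Glo luciferase) 48 h after pseudoparticle addition. HEK293-ACE2 cells, 1500/well; compound pre-incubation 1 h; Normalized to spike PP and bald PP.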
# [10] = Primary qHTS for inhibitors of SARS-S pseudo-typed particle cell entry (AID 1479145); also: nearly all actives have a fitted effect of over 45% in size
# [11] = molecular target: Nuclear receptor subfamily 1 group I member 3 (Homo sapiens) (UniProt Q14994); experiment: Primary qHTS for antagonist of constitutive androstane receptor (CAR) against the NCATS DSHEA and TCM libraries (AID 1794836; active = well fitted curve in the direction sought with a large enough effect; an effect the other way counts as inactive or inconclusive;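 also: HepG2 cells stably expressing hCAR with CYP2B6 luciferase reporter stimulated by CITCO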)
# Sequence of Nuclear receptor subfamily 1 group I member 3 (Homo sapiens) (Q14994 whole entry, looked up): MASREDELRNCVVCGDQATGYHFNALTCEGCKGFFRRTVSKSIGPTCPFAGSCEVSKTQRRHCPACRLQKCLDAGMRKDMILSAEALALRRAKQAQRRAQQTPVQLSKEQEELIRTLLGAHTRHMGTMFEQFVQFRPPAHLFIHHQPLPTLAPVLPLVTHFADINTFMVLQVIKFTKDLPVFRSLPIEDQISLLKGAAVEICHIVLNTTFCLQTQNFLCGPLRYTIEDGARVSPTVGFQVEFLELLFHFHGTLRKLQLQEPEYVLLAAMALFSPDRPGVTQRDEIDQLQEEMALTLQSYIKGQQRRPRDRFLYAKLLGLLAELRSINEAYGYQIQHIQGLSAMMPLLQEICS
# Outline: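 Antagonist mode: CAR reporter luminescence (ONE-Glo) in HepG2-CYP2B6-hCAR cells stimulated with 48 uM CITCO (final) over 24 h at 37 C, compounds titrated; viability read first by CellTiter-Fluor fluorescence.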
# [12] = KB-8-5-11 P-gp reporter qHTS against the NCATS DSHEA and TCM libraries (AID 1919977; active = well fitted curve in the direction sought with a large enough effect; an effect the other way counts as inactive or inconclusive)
# Outline: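 P-gp-overexpressing KB-8-5-11 cells (500/well) were plated in colchicine-free DMEM with 10% FBS, attached ~4 h, then exposed to substance titrations for ~72 h at 37C. Viability was read by CellTiter-Glo luminescence.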
# [13] = Validation screen for inhibitors of Lassa infection (AID 463096)
# [14] = Inducers of the Endoplasmic Reticulum Stress Response (ERSR) in human glioma: Validation (AID 504836; active = well fitted curve in the direction sought with a large enough effect; an effect the other way counts as inactive or inconclusive)
# Outline: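 ERSR induction read as luciferase luminescence (Bright-Glo, 10 min at room temperature) in stably transfected human U87-MG glioma cells exposed to compounds for 16 h, using GRP78 as sensor.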
# [15] = activity change, negative = inhibition: at 57.1 µM (top of the series) unless noted
structure (smiles),measurement,setting,value
NCCCNCCCCNC(=O)C(O)NC(=O)CCCCCCN=C(N)N (stereo not given),Potency,[1],inactive
same,Potency,[2],inactive
same,Potency,[3],inactive
same,Potency,[4],inactive
same,outcome,[5],inactive
same,Potency,[6],inactive
same,outcome,[7],inactive
same,Potency,[8],inactive
CC(=O)Nc1cccc(-n2c(=O)n(C3CC3)c(=O)c3c(Nc4ccc(I)cc4F)n(C)c(=O)c(C)c32)c1,Potency,[1],inactive
same,Potency,[2],inactive
same,Potency,[3],inactive
same,Potency,[4],inactive
same,outcome,[5],inactive
same,Potency,[6],inactive
same,outcome,[7],inactive
same,Potency,[8],inactive
C[C@H]1COc2c(N3CCN(C)CC3)c(F)cc3c(=O)c(C(=O)O)cn1c23,Potency,[1],inactive
same,Potency,[2],inactive
same,Potency,[3],inactive
same,Potency,[4],inactive
same,outcome,[5],inactive
same,Potency,[6],inactive
same,outcome,[7],inactive
same,Potency,[8],inactive
same,"activity change, negative = inhibition",[9]; [15],-10.7% and -28.1%
c1cc(CN2CCCNCCNCCCNCC2)ccc1CN1CCCNCCNCCCNCC1,Potency,[1],inactive
same,Potency,[2],inactive
same,Potency,[3],inactive
same,Potency,[4],inactive
same,"activity change, negative = inhibition",[10],-15.1% [at 5.34 µM] (inactive)
same,outcome,[5],inactive [at 5.34 µM]
same,outcome,[6],inactive [at 5.34 µM]
same,outcome,[7],inactive [at 5.34 µM]
same,Potency,[8],inactive
same,"activity change, negative = inhibition","[9]; SARS-CoV-2 pseudovirus cell entry assay, luminescence, at 5.25 µM (top of the series)",-25.3%
same,"activity change, negative = inhibition","[9]; SARS-CoV-2 pseudovirus cell entry assay, luminescence, at 57.1 µM (top of the series)",-51.7%
Nc1cccc2c1C(=O)N(C1CCC(=O)NC1=O)C2=O (stereo not given),Potency,[1],inactive
same,Potency,[2],inactive
same,Potency,[3],inactive
same,Potency,[4],inactive
same,outcome,[5],inactive
same,Potency,[6],inactive
same,outcome,[7],inactive
same,Potency,[8],inactive
same,"activity change, negative = inhibition",[9]; [15],-12.7%
CCCCCCCCCCCC(=O)OCC(O)CO (stereo not given),Potency,[1],inactive
same,Potency,[2],inactive
same,Potency,[3],inactive
same,Potency,[4],inactive
same,Potency,[10],inactive
same,outcome,[5],inactive
same,Potency,[6],inactive
same,outcome,[7],inactive
same,Potency,[8],inactive
same,Potency,[9]; [15],inactive
same,Potency,[11],inactive
same,outcome,[12],inactive
O=C(O)c1nc(=O)[nH]c(=O)[nH]1,Potency,[1],inactive
same,Potency,[2],inactive
same,Potency,[3],inactive
same,Potency,[4],inactive
same,outcome,[5],inactive [at 0.573 µM]
same,outcome,[6],inactive [at 0.573 µM]
same,"activity change, negative = cytotoxicity",[7],2.99% [at 0.573 µM] (inactive)
same,Potency,[8],inactive
same,"activity change, negative = inhibition",[9]; [15],-18.6% [at 27.1 µM]
same,outcome,[9]; [15],inactive [at 0.702 µM]
CO[C@@H]1[C@H](OC(=O)/C=C/C=C/C=C/C=C/C(=O)O)CC[C@]2(CO2)[C@H]1[C@@]1(C)O[C@@H]1CC=C(C)C,Potency,[1],inactive
same,Potency,[2],inactive
same,Potency,[3],inactive
same,Potency,[4],inactive
same,outcome,[5],inactive
same,Potency,[6],inactive
same,outcome,[7],inactive
same,Potency,[8],inactive
CCC(NC(C)C)C(O)c1ccc(O)c(O)c1 (stereo not given),Potency,[13],inactive
same,outcome,[14],inactive
same,Potency,[1],inactive
same,Potency,[2],inactive
same,Potency,[3],inactive
same,Potency,[4],inactive
same,Potency,[10],inactive
same,outcome,[5],inactive
same,Potency,[6],inactive
same,outcome,[7],inactive
same,Potency,[8],inactive
same,"activity change, negative = inhibition",[9]; [15],-5.57%
O=C1CCCC(=O)C1C(=O)c1ccc(C(F)(F)F)cc1[N+](=O)[O-],Potency,[1],inactive
same,Potency,[2],inactive
same,Potency,[3],inactive
same,Potency,[4],inactive
same,outcome,[5],inactive
same,Potency,[6],inactive
same,outcome,[7],inactive
same,Potency,[8],inactive
